The source made the active and inactive calls. Rule for the calls: active = hit-call score of the fitted dose curve at least 0.9, where 1 is the maximum; inactive = score below 0.9.

Read-out in experiment [1]: Interleukin-8 (IL8), CXCL8 (gene 3576)
In words: BSK_CASM3C_IL8: BioMAP Diversity Plus: CASM3C Assay for Interleukin-8 (IL8) Biomarker Activity (AID 2283042).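 Note: IL-8 protein level quantified by ELISA.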 The note with it: primary human coronary artery smooth muscle cells; actives raise or lower the signal.

Read-out in experiment [2]: Human Leukocyte Antigen - DR isotype (HLADR), HLA-DRA (gene 3122)
Nature of the experiment: BSK_CASM3C_HLADR: BioMAP Diversity Plus: CASM3C Assay for Human Leukocyte Antigen - DR isotype (HLADR) Biomarker Activity (AID 2283043).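 Note: cell-surface HLA-DR protein level quantified by ELISA.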 As to conditions: primary human coronary artery smooth muscle cells; actives raise or lower the signal.

Read-out in experiment [3]: Macrophage colony-stimulating factor (MCSF), CSF1 (gene 1435)
In words: BSK_CASM3C_MCSF: BioMAP Diversity Plus: CASM3C Assay for Macrophage colony-stimulating factor (MCSF) Biomarker Activity (AID 2283044).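 Note: M-CSF protein amount quantified by ELISA after 24 h exposure.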 The note with it: primary human coronary artery smooth muscle cells; actives raise or lower the signal.

Read-out in experiment [4]: Low-density lipoprotein receptor (LDLR), LDLR (gene 3949)
In words: BSK_CASM3C_LDLR: BioMAP Diversity Plus: CASM3C Assay for Low-density lipoprotein receptor (LDLR) Biomarker Activity (AID 2283045).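 Note: LDLR protein level on the cell surface quantified by ELISA.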 The note with it: primary human coronary artery smooth muscle cells; actives raise or lower the signal.

Read-out in experiment [5]: Monocyte Chemoattractant Protein-1 (MCP1), CCL2 (gene 6347)
In words: BSK_CASM3C_MCP1: BioMAP Diversity Plus: CASM3C Assay for Monocyte Chemoattractant Protein-1 (MCP1) Biomarker Activity (AID 2283046).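 Note: MCP-1 level quantified by ELISA 24 h after dosing.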 The note with it: primary human coronary artery smooth muscle cells; actives raise or lower the signal.

Experiment [6] is described as follows: BSK_CASM3C_Proliferation: Cell Proliferation Assessment in the BioMAP Diversity Plus: CASM3C Assay (AID 2283047).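 Note: sulforhodamine B total protein stain as relative cell number at 560 nm; sub-confluent cells exposed 48 h before staining; fitted both ways against DMSO so gain or loss of cell number.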 The note with it: primary human coronary artery smooth muscle cells.
Read-out in experiment [7]: Monokine induced gamma interferon (MIG), CXCL9 (gene 4283)
In words: BSK_CASM3C_MIG: BioMAP Diversity Plus: CASM3C Assay for Monokine induced gamma interferon (MIG) Biomarker Activity (AID 2283048).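 Note: MIG protein level measured by ELISA.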 The note with it: primary human coronary artery smooth muscle cells; actives raise or lower the signal.

Read-out in experiment [8]: serum amyloid A (SAA), SAA1 (gene 6288)
Nature of the experiment: BSK_CASM3C_SAA: BioMAP Diversity Plus: CASM3C Assay for serum amyloid A (SAA) Biomarker Activity (AID 2283049). The note with it: primary human coronary artery smooth muscle cells; actives raise or lower the signal.

The nature of experiment [9]: BSK_CASM3C_SRB: Viability Assessment in the BioMAP Diversity Plus: CASM3C Assay (AID 2283050).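 Note: cells exposed to compound for 24 h.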 As to conditions: primary human coronary artery smooth muscle cells.
Read-out in experiment [10]: Thrombomodulin, THBD (gene 7056)
Nature of the experiment: BSK_CASM3C_Thrombomodulin: BioMAP Diversity Plus: CASM3C Assay for Thrombomodulin Biomarker Activity (AID 2283051).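 Note: thrombomodulin protein level measured by ELISA 24 h after dosing.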 As to conditions: primary human coronary artery smooth muscle cells; actives raise or lower the signal.

Read-out in experiment [11]: Tissue Factor, F3 (gene 2152)
Nature of the experiment: BSK_CASM3C_TissueFactor: BioMAP Diversity Plus: CASM3C Assay for Tissue Factor Biomarker Activity (AID 2283052).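 Note: cell surface tissue factor protein level read by ELISA.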 As to conditions: primary human coronary artery smooth muscle cells; actives raise or lower the signal.

Read-out in experiment [12]: Interferon-gamma inducible Protein 10 (IP10), CXCL10 (gene 3627)
In words: BSK_hDFCGF_IP10: BioMAP Diversity Plus: hDFCGF Assay for Interferon-gamma inducible Protein 10 (IP10) Biomarker Activity (AID 2283053). The note with it: primary human foreskin fibroblasts; actives raise or lower the signal. In outline: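 IP-10 levels, quantified by ELISA, are taken from human foreskin fibroblast cultures 24 h after chemical treatment, with DMSO serving as negative control and baseline for bidirectional analysis.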

Read-out in experiment [13]: Urokinase-type plasminogen activator receptor (uPAR), PLAUR (gene 5329)
In words: BSK_CASM3C_uPAR: BioMAP Diversity Plus: CASM3C Assay for Urokinase-type plasminogen activator receptor (uPAR) Biomarker Activity (AID 2283054).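 Note: cell-surface uPAR protein level quantified by ELISA.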 The note with it: primary human coronary artery smooth muscle cells; actives raise or lower the signal.

Read-out in experiment [14]: Vascular cell adhesion molecule 1 (VCAM1), VCAM1 (gene 7412)
In words: BSK_CASM3C_VCAM1: BioMAP Diversity Plus: CASM3C Assay for Vascular cell adhesion molecule 1 (VCAM1) Biomarker Activity (AID 2283055).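 Note: VCAM-1 protein level quantified by ELISA on the cells.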 As to conditions: primary human coronary artery smooth muscle cells; actives raise or lower the signal.

Read-out in experiment [15]: Collagen III, COL3A1 (gene 1281)
In words: BSK_hDFCGF_CollagenIII: BioMAP Diversity Plus: hDFCGF Assay for Collagen III Biomarker Activity (AID 2283056). As to conditions: primary human foreskin fibroblasts; actives raise or lower the signal. In a few lines: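 Human foreskin fibroblast primary cultures sampled 24 h after dosing; Collagen III quantified by ELISA. Signal fitted bidirectionally against DMSO baseline.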

Read-out in experiment [16]: Epidermal growth factor receptor (EGFR), EGFR (gene 1956)
In words: BSK_hDFCGF_EGFR: BioMAP Diversity Plus: hDFCGF Assay for Epidermal growth factor receptor (EGFR) Biomarker Activity (AID 2283057). As to conditions: primary human foreskin fibroblasts; actives raise or lower the signal. In a few lines: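 Measured by ELISA: EGFR levels on primary human foreskin fibroblasts 24 h after chemical treatment, analysed relative to DMSO with bidirectional fitting.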

Read-out in experiment [17]: Interleukin-8 (IL8), CXCL8 (gene 3576)
Nature of the experiment: BSK_hDFCGF_IL8: BioMAP Diversity Plus: hDFCGF Assay for Interleukin-8 (IL8) Biomarker Activity (AID 2283058). As to conditions: primary human foreskin fibroblasts; actives raise or lower the signal. In outline: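 Primary human foreskin fibroblasts (hDFCGF system) dosed with chemical; IL-8 measured by ELISA 24 hours later. Bidirectional curve fitting relative to DMSO baseline; cytotoxicity tracked in parallel cultures by SRB total protein staining.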

Experiment [18] is described as follows: BSK_hDFCGF_Proliferation: Cell Proliferation Assessment in the BioMAP Diversity Plus: hDFCGF Assay (AID 2283059).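 Note: curves fitted for both rise and fall of signal versus DMSO baseline.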 The note with it: primary human foreskin fibroblasts. In a few lines:
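Steps: dose primary human dermal fibroblasts (foreskin); […] fix in 10% TCA; stain with 0.1% SRB; read 560 nm; fit gain or loss of signal against DMSO.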

Experiment [19] is described as follows: BSK_hDFCGF_SRB: Viability Assessment in the BioMAP Diversity Plus: hDFCGF Assay (AID 2283061).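 Note: cells exposed to compound for 24 h before the read.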 The note with it: primary human foreskin fibroblasts. In a few lines: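 Human foreskin fibroblasts in 96-well plates were treated 24 h. Total protein was measured by 0.1% SRB staining after 10% TCA fixation, read at 560 nm. Data were fitted bidirectionally against DMSO.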

Read-out in experiment [20]: Macrophage colony-stimulating factor (MCSF), CSF1 (gene 1435)
In words: BSK_hDFCGF_MCSF: BioMAP Diversity Plus: hDFCGF Assay for Macrophage colony-stimulating factor (MCSF) Biomarker Activity (AID 2283060). The note with it: primary human foreskin fibroblasts; actives raise or lower the signal. In a few lines:
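Human foreskin fibroblast primary cultures; M-CSF measured by ELISA 24 hours after chemical dosing. Bidirectional fitting relative to DMSO, with overt cytotoxicity tracked by parallel SRB total-protein staining (0.1% SRB, 10% TCA fixation, 560 nm).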

Turning to `Cc1cccc(C)c1N`, the outcome in experiment [1], in experiment [2], in experiment [3], in experiment [4], in experiment [5] and in experiment [6] was inactive. Moreover, the result in [7], in [8], in [9], in [10], in experiment [11] and in experiment [12] was inactive. For the same compound, the outcome in experiment [13], in [14], in experiment [15], in experiment [16], in experiment [17] and in [18] was inactive. Moreover, in experiment [19], the result was inactive.
Turning to `Cc1cc(-c2ccc(N)c(C)c2)ccc1N`, the result in experiment [1], in experiment [2], in [3], in [4], in [5] and in experiment [6] was inactive. Further, the result in [7], in [8], in [9], in experiment [10], in experiment [11] and in [12] was inactive. Further, the outcome in experiment [13], in [14], in experiment [15], in experiment [16], in [17] and in [18] was inactive. For the same compound, in experiment [19], the outcome was inactive.
As to `CCC(=O)O[C@H]1CC[C@H]2[C@@H]3CCC4=CC(=O)CC[C@]4(C)[C@H]3CC[C@]12C`, the result in [1], in experiment [2], in experiment [3], in experiment [4], in experiment [5] and in [7] was inactive. Further, the result in [8], in experiment [9], in experiment [10], in experiment [11], in experiment [13] and in [14] was inactive. In addition, the result in [16] was inactive. Also, the AC50 is 20 µM (active) in experiment [6]; 38.2 µM (active) in [17]; 30.6 µM (active) in experiment [18]; 31.3 µM (active) in experiment [20]; 36.1 µM (active) in experiment [19].
In the case of `CCOP(=S)(OCC)SCSC(C)(C)C`, the outcome in [1], in [2], in experiment [4], in [5], in experiment [6] and in experiment [7] was inactive. Also, the outcome in [8], in [9], in [10], in [11], in experiment [12] and in [13] was inactive. Further, the outcome in experiment [14], in experiment [15], in [16], in [17], in experiment [18] and in experiment [19] was inactive. Moreover, the AC50 in [3] is 2.51 µM (active).
Regarding `Oc1ccc(C(c2ccc(O)cc2)(C(F)(F)F)C(F)(F)F)cc1`, the outcome in experiment [1], in experiment [2], in experiment [3], in experiment [5], in experiment [7] and in experiment [11] was inactive. Besides, the result in experiment [13] and in experiment [16] was inactive. The AC50 is 20 µM (active) in experiment [6]; 37.6 µM (active) in experiment [8]; 27.9 µM (active) in experiment [9]; 29.2 µM (active) in experiment [10]; 16.6 µM (active) in [12]; 31 µM (active) in experiment [14]. The AC50 in experiment [15] was 13.1 µM (active); in experiment [17] it was 30.6 µM (active); in experiment [18], 12.4 µM (active); in [20], 14.8 µM (active); in [19], 13.7 µM (active).
For `CCCN(CCC)N=O`, the outcome in experiment [1], in [3], in [4], in [5], in [6] and in experiment [7] was inactive. For the same compound, the result in [8], in experiment [9], in experiment [10], in experiment [11], in experiment [12] and in experiment [13] was inactive. For the same compound, the result in experiment [14], in experiment [15], in experiment [16], in experiment [17], in experiment [18] and in experiment [19] was inactive.
Consider `N#Cc1ccc(N(CC(N)=O)CC(F)(F)F)cc1C(F)(F)F`, for which the outcome in experiment [1], in experiment [2], in experiment [3], in experiment [4], in experiment [6] and in experiment [7] was inactive. The result in [8], in experiment [9], in [10], in experiment [11], in experiment [12] and in experiment [13] was inactive. Further, the result in experiment [14], in [15], in [16], in experiment [17], in experiment [18] and in experiment [19] was inactive. Also, the AC50 in experiment [5] was 0.335 µM (active).
For `CCC(C)(c1ccc(O)cc1)c1ccc(O)cc1`, the result in [1], in experiment [2], in experiment [3], in experiment [4], in experiment [5] and in [7] was inactive. Moreover, the outcome in experiment [8], in experiment [9], in experiment [11], in experiment [13], in experiment [14] and in experiment [16] was inactive. For the same compound, the result in experiment [17] was inactive. The AC50 was 25.5 µM (active) in experiment [6]; 26.5 µM (active) in experiment [10]; 30.1 µM (active) in experiment [12]; 20 µM (active) in experiment [15]; 30.4 µM (active) in [18]; 27.7 µM (active) in [19].
As to `COS(=O)(=O)OC`, the outcome in [1], in [2], in experiment [3], in [4], in experiment [5] and in experiment [6] was inactive. Also, the result in experiment [7], in experiment [8], in [9], in experiment [10], in experiment [11] and in experiment [12] was inactive. Besides, the outcome in [13], in [14], in [15], in [16], in experiment [17] and in experiment [18] was inactive. Moreover, the outcome in experiment [19] was inactive.
Take `Cc1ccc(O)c(C)c1`: the outcome in experiment [1], in experiment [3], in [4], in experiment [5], in experiment [6] and in experiment [7] was inactive. Moreover, the result in [8], in experiment [9], in [10], in experiment [11], in [12] and in experiment [13] was inactive. Further, the outcome in experiment [14], in [15], in [16], in [17] and in [19] was inactive. The AC50 is 20.7 µM (active) in experiment [2] and 12.4 µM (active) in experiment [18].

In general, AC50 refers to the concentration at which the activity in the assay is half-maximal.

Source of the values: PubChem BioAssay (EPA / NIEHS).
